# A selection: hits, their analogues and other compounds. The true share with any hit is near 6.2%.
# HCMV inh – blocks human cytomegalovirus replication; actives 4.5% (n = 410,000); HFF cells, HCMV-luciferase reporter, 72 h; stronger effect = lower value; activity change, negative = inhibition, % at 57.5 µM; in the data active means activity change below about -60%; inconclusive means no clear call, values can overlap the other calls; inactive means above about -39%
#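 HFF cells seeded 16 h at 37C, treated with compounds, infected with luciferase-reporter HCMV at MOI 1 PFU/cell; luciferase read at 72 h post infection, normalized to buffer-only and Salinomycin controls.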
# FMDV inh – blocks foot and mouth disease virus. FMDV antiviral cell-based qHTS. Potency, µM (top dose mostly 57.9 µM), without a hit: at the highest dose activity change, negative = inhibition, most hits filed as inhibitors. actives 1.2% (n = 410,000). AID 1159524; calls by dose curve; tested in HEK293T cells; further: read-out not given here; potency means the concentration at half of the fitted maximal effect; nearly all actives have a fitted effect of over 45% in size
# Marburg entry inh – blocks Marburg virus binding to or entry into cells. Potency, µM (highest dose often 37.8 µM), for inactives: at the highest dose activity change, negative = inhibition, hits mostly inhibitors. actives 1.8% (n = 300,000). Marburg virus pseudotyped entry inhibition, cell reporter; calls by dose curve; tested in HEK293 cells; further: potency means the concentration at half of the fitted maximal effect
# Lassa entry inh – blocks Lassa virus binding to or entry into cells | Lassa virus pseudotype entry inhibition, cell reporter | actives 1.2% (n = 300,000) | AID 540256 | Potency, µM (doses to about 37.9 µM), for inactives: at the top dose activity change, negative = inhibition, hits mostly inhibitors; calls by dose curve; tested in HEK293 cells; further: potency means the concentration at half of the fitted maximal effect; nearly all actives have a fitted effect of over 50% in size
# * hit, by the source's call; ? = inconclusive; . = no result shown; ! = not confirmed by another sample; [ ] = dose if it differs, or a comment. On the % scale 0 is the no-effect control and ±100 the full control effect.
SMILES,HCMV inh,FMDV inh,Marburg entry inh,Lassa entry inh
Cc1cc(NC(=O)CCC(=O)N(CC(=O)NCC2CCCO2)c2cccc(C)c2C)no1 (centres undefined),14.5,-13.2%,12.2%[46.1 µM],10.5%
COc1ccc(C2=NS(=O)(=O)N(C)C(C(=O)NCc3ccccc3)=C2)cc1OC,-79.7*!,-22.7%,8.6%[46.1 µM],3.2%[46.1 µM]
O=C(CSc1c[nH]c2ccccc12)NC1CCCC1,-11.9,-4.2%,.,.
CC(C)c1cccc(-c2csc(C(C)(O)c3ccccc3)n2)c1 (centres undefined),-4.3,-4.8%,.,.
NC(=O)Cn1cc(C(=O)COc2ccccc2)c2ccccc21,-10.9,.,.,.
Cc1ccc(-n2c(SCc3cn4ccsc4n3)nc3ccccc3c2=O)cc1,-65.2*,-10.3%,-24.3%,?
Cc1oc(-c2ccc(Cl)cc2)nc1CN1CCCC(C(=O)N2CCN(C(=O)c3ccco3)CC2)C1 (centres undefined),-39.3,14.1µM*,-9.8%,.
COc1ccc(-c2cn[nH]c2-c2ccc(OCc3ccc([N+](=O)[O-])cc3)cc2O)cc1OC,-96.0*,15.8µM*,.,.
COc1cccc(C(=O)NC(=S)N2CCN(c3ccc(C(F)(F)F)cc3[N+](=O)[O-])CC2)c1,-61.9*,0.0%,7.2%,-14.7%
CCC(C)Oc1ccc(C(=O)Nc2ccc(CN3CCOCC3)cc2)cc1 (centres undefined),-79.6*,?,.,.
Cc1ccc(CSCc2nc3ccccc3[nH]2)cc1,?,-0.9%,?,?
Cc1c(C(=O)NCCC2=CCCCC2)oc2ccc(S(=O)(=O)N3CCOCC3)cc12,-68.9*,14.1µM*,?,8.2µM*
O=C(Nc1ccccc1)c1cc2ccccc2o1,100.2,-14.9%,?,10µM*
Fc1ccc(Nc2cccc3nccnc23)cc1,-63.6*,16.5%,?,-4.4%
Cc1ccccc1OCC(=O)Nc1nnc(-c2ccncc2)s1,-92.7*,-23.8%,22.0%[46.1 µM],-1.3%[46.1 µM]
c1ccc(C2[C@H]3CN(Cc4cccnc4)[C@H](c4ccccc4)C34CC2(c2cccnc2)C4)cc1 (some centres undefined),-64.6*,-4.7%,.,.
COC(=O)C1=C(C)N(Cc2ccc(C(F)(F)F)cc2)C(=NCc2ccc3c(c2)OCO3)NC1c1cccc(Cl)c1 (centres undefined),-100.0*,.,.,.
O=C(Nc1cccc(Cl)c1Cl)c1ccco1,?,48.3%,.,.
Cc1ccc(-n2c(SCC(N)=O)nc3c(c2=O)C2(CCCC2)Cc2ccccc2-3)cc1,?,22.4µM*,?,?
O=C1CC(Sc2nnc(-c3ccccc3O)o2)C(=O)N1c1ccccc1 (centres undefined),-31.7,.,-6.5%,9.2µM*
COc1ccccc1N(CC(=O)Nc1ccc2c(c1)OCO2)S(=O)(=O)c1ccccc1,?,3.8%,?,-20.1%
CC(C)Sc1nnc2n(CCc3ccccc3)c(=O)c3c4c(sc3n12)COC(C)(C)C4,.,-21.2%,-3.0%,-0.1%
CCOC(=O)CC(NCc1ccc(OC)c(OCC)c1)c1ccc(C)cc1 (centres undefined),35.6,-7.7%,21.8%[46.1 µM],-3.5%
COc1ccccc1NS(=O)(=O)c1ccc2oc(SCc3ccc(F)cc3)nc2c1,-37.4,?,?,?
Cc1[nH]c(C)c2c(=O)n(Cc3ccc(Cl)cc3)ncc12,?,-23.4%,.,.
SMILES,HCMV inh,FMDV inh,Marburg entry inh,Lassa entry inh
CN1C(=O)c2ccccc2Sc2ccc(NC(=O)Cc3c(F)cccc3Cl)cc21,-81.9*,-29.1%,.,?
N#Cc1cc(S(=O)(=O)c2ccc(F)cc2)c(N)[nH]c1=O,-69.9*,-19.8%,.,.
CCOC(=O)[C@@H](C)N1[C@H](C)[C@H](c2ccccc2)Oc2cc(Br)ccc2S1(=O)=O,.,.,4.45µM*,.
CCNCCC(CCC(C)C)c1ccc2c(c1)OCO2 (centres undefined),45.0,-4.9%,8.91µM*,-7.0%[46.1 µM]
O=C(COC(=O)CCc1c[nH]c2ccccc12)NCCc1ccccc1,-0.9,-10.4%,?,-1.6%
COc1ccc(-c2c(-c3ccccc3)c(C(=O)C(=O)NCCCN(C)C)n3ccc4cc(OC)c(OC)cc4c23)cc1OC,-96.5*,31.8%,?,-13.0%
COc1ccc(CC(=O)Nc2cccc(-c3ccc4nnc(C)n4n3)c2)cc1,71.7,-25.0%,?,13.4%[46.1 µM]
CCc1ccc(C(=O)C(C)OC(=O)Cn2cnc3c2c(=O)n(C)c(=O)n3C)cc1 (centres undefined),3.1,-22.8%,8.9%,18.1%
